# Biological target: T1, Methionyl-tRNA synthetase, putative (Leishmania donovani (strain BPK282A1)) (UniProt E9BF75)
# T1 sequence (whole entry): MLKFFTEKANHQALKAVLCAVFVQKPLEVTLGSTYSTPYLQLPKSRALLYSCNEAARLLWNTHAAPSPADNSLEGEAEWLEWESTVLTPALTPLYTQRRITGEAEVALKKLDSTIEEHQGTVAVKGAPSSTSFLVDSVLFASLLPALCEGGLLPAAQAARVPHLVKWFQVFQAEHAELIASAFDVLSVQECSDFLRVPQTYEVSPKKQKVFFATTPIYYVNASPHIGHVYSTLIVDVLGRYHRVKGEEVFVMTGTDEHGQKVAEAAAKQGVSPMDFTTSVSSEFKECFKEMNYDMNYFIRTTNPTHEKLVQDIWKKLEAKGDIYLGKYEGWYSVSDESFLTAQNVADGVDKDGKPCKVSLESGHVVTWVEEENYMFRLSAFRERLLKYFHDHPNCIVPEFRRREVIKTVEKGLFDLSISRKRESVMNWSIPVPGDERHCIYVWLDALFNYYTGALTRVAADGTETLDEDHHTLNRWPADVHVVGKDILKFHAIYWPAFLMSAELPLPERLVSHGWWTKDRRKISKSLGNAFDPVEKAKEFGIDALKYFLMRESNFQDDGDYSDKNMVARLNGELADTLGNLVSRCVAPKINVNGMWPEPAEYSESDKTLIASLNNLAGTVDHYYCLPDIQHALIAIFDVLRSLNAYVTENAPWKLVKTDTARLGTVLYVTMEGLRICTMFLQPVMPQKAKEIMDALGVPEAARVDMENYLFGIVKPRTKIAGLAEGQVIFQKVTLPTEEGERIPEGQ
# Assay: Leishmania donovani Methionine tRNA synthetase (LdMetRS):v7. Dose response assay
# Format: functional
# Set-up: conc 80 nM, time 150 minutes
smiles,measurement,setting,value
COCCNc1nc(-c2ccccn2)nc2sc3c(c12)CCCC3,PXC50,"BOTTOM 1.822787583, HILLSLOPE 1.291311311, MAX_EFFECT 71.49122807, TOP 102.6012048",4.27
same,PXC50,"BOTTOM -5.083400143, HILLSLOPE 1.043102409, MAX_EFFECT 66.66666667, TOP 106.555572",4.25
CS(=O)(=O)N1CCN(c2ccc3ccc(C(=O)NCC4CCCO4)cn23)CC1 (stereo not drawn),PXC50,"BOTTOM -3.857720999, HILLSLOPE 1.705839216, MAX_EFFECT 57.40402194, TOP 63.01150798",4.63
same,PXC50,"BOTTOM -4.829130924, HILLSLOPE 1.927262902, MAX_EFFECT 52.15311005, TOP 54.22060795",4.86
Cc1nc(N(C)CCC#N)c2c3c(sc2n1)CC(C)CC3 (stereo not drawn),PXC50,MAX_EFFECT 3.723404255,< 4
same,PXC50,MAX_EFFECT 5.699481865,< 4
CCc1nc(NCCCN(C)C)c2c3c(sc2n1)CCC3,PXC50,MAX_EFFECT 11.05527638,< 4
same,PXC50,MAX_EFFECT 11.54791155,< 4
O=C(CO)N1CCC(F)(F)C2(CCN(c3ccccc3)C2)C1 (stereo not drawn),PXC50,MAX_EFFECT 15.37037037,< 4
same,PXC50,MAX_EFFECT 18.30985915,< 4
CCc1nc(N2CCCC2C(=O)O)c2c3c(sc2n1)CCC3 (stereo not drawn),PXC50,MAX_EFFECT 9.836065574,< 4
same,PXC50,MAX_EFFECT 11.76470588,< 4
NS(=O)(=O)c1ccc(Cl)cc1Cl,PXC50,MAX_EFFECT 7.991360691,< 3
same,PXC50,MAX_EFFECT 11.97718631,< 3
CCOc1ccc(CN(C)Cc2nc(N)c3c(C)c(C)sc3n2)cc1,PXC50,MAX_EFFECT 7.466666667,< 4
same,PXC50,MAX_EFFECT 8.994708995,< 4
O=C(NC1CCCC1)c1ccc2ccc(N3CCOCC3)n2c1,PXC50,"BOTTOM 3.55073469, HILLSLOPE 1.692539638, MAX_EFFECT 59.05660377, TOP 61.76844647",4.9
same,PXC50,"BOTTOM 4.599152337, HILLSLOPE 2.687600256, MAX_EFFECT 55.70776256, TOP 54.83275802",4.96
Cc1sc2nc(CN3CCOCC3)nc(NS(C)(=O)=O)c2c1C,PXC50,MAX_EFFECT 10.38251366,< 4
same,PXC50,MAX_EFFECT 12.29946524,< 4
CCc1cc2c(NC(C(=O)O)C(C)C)nc(C)nc2s1 (stereo not drawn),PXC50,MAX_EFFECT 5.866666667,< 4
same,PXC50,MAX_EFFECT 8.994708995,< 4
CC1CCN(c2nc3c(c(C(F)(F)F)n2)CCCCC3)CC1,PXC50,MAX_EFFECT 8.396946565,< 4
same,PXC50,MAX_EFFECT 11.83879093,< 4
Cc1cc(C(F)(F)F)nc(N(C)Cc2c(C)noc2C)n1,PXC50,MAX_EFFECT 10.44386423,< 4
same,PXC50,MAX_EFFECT 10.70496084,< 4
CCc1cc2c(NCc3ccccn3)nc(C)nc2s1,PXC50,MAX_EFFECT 3.194103194,< 4
same,PXC50,MAX_EFFECT 6.030150754,< 4
CS(=O)(=O)N1CCN(c2ccc3ccc(C(=O)NCC4CC4)cn23)CC1,PXC50,"BOTTOM 3.917889821, HILLSLOPE 2.161741125, MAX_EFFECT 61.66007905, TOP 61.91262666",4.97
same,PXC50,"BOTTOM -0.968460018, HILLSLOPE 1.661925269, MAX_EFFECT 62.22222222, TOP 66.45309128",4.79
Cc1nc(N(C)CC(=O)NC2CC2)c2c3c(sc2n1)CCC3,PXC50,MAX_EFFECT 3.703703704,< 4
same,PXC50,MAX_EFFECT 5.866666667,< 4
CS(=O)(=O)N1CCN(c2ccc3cnc(C(=O)NC4CCCC4)cn23)CC1,PXC50,MAX_EFFECT 8.333333333,< 4
same,PXC50,MAX_EFFECT 13.54166667,< 4
Cn1cc(CN2CCC(F)(F)C3(CCN(c4ncc(F)cn4)C3)C2)cn1 (stereo not drawn),PXC50,MAX_EFFECT 3.286384977,< 4
same,PXC50,MAX_EFFECT 5.740740741,< 4
Cc1nc(N2CCNC(=O)CC2)c2c(CC(C)C)csc2n1,PXC50,MAX_EFFECT 6.557377049,< 4
same,PXC50,MAX_EFFECT 9.625668449,< 4
CCCN(CCOC)c1nc(C)nc2sccc12,PXC50,MAX_EFFECT 12.79373368,< 4
same,PXC50,MAX_EFFECT 15.14360313,< 4
O=C(NCC1CCCCC1)c1cc(=O)c2cc(O)ccc2o1,PXC50,MAX_EFFECT 0.575815739,< 4
same,PXC50,MAX_EFFECT 4.306220096,< 4
O=C(c1c[nH]cn1)N1CCC(F)(F)C2(CCN(c3cccc(F)c3)C2)C1 (stereo not drawn),PXC50,MAX_EFFECT 45.5399061,< 4
same,PXC50,MAX_EFFECT 46.11111111,< 4
Cc1cc(C)n(C2=NC(NCCC(C)C)c3c(sc4c3CCCC4)N2)n1 (stereo not drawn),PXC50,MAX_EFFECT 4.798464491,< 4
same,PXC50,MAX_EFFECT 13.23763955,< 4
CN(C)C(=O)N1CCN(c2ccc3ncc(-c4ccc5onc(N)c5c4)n3n2)CC1,PXC50,MAX_EFFECT 21.88295165,< 4
same,PXC50,MAX_EFFECT 25.43859649,< 4
CCNc1nc(-c2ccc(CC)cc2)cc(C(F)(F)F)n1,PXC50,MAX_EFFECT 8.510638298,< 4
same,PXC50,MAX_EFFECT 9.32642487,< 4
COCCNC(=O)c1ccc2ccc(N(C)CC3CC3)n2c1,PXC50,MAX_EFFECT 29.93197279,< 4
same,PXC50,MAX_EFFECT 41.12149533,< 4
CCCC(=O)N1CCC(c2ncc3c(n2)CCNC3)CC1,PXC50,MAX_EFFECT 6.802721088,< 4
same,PXC50,MAX_EFFECT 13.45794393,< 4
CC(C)C[C@H](N)CNc1cccnc1Oc1ccc(Cl)cc1,PXC50,MAX_EFFECT 7.660455487,< 4
same,PXC50,MAX_EFFECT 9.168443497,< 4
Cc1nc(N2CCN(CCO)CC2)c2c(-c3cccs3)csc2n1,PXC50,MAX_EFFECT 9.693877551,< 4
same,PXC50,MAX_EFFECT 12.37373737,< 4
O=C(O)C1CCCN1c1nc(-c2ccc(Cl)cc2)cc(C(F)(F)F)n1 (stereo not drawn),PXC50,MAX_EFFECT 7.310704961,< 4
same,PXC50,MAX_EFFECT 9.138381201,< 4
CN1CCN(C(=O)CNC(=O)c2ccc3ccc(N4CCN(S(C)(=O)=O)CC4)n3c2)CC1,PXC50,"BOTTOM 0.0904, HILLSLOPE 2.137945772, MAX_EFFECT 50.23923445, TOP 52.555747",4.83
same,PXC50,"BOTTOM 3.391781155, HILLSLOPE 3.900764743, MAX_EFFECT 59.59780622, TOP 59.91227163",4.76
COc1cc2ccc(N3CCN(S(C)(=O)=O)CC3)n2cc1C(=O)NC1CCCC1,PXC50,"BOTTOM 1.185639049, HILLSLOPE 1.624291099, MAX_EFFECT 57.89473684, TOP 63.90970976",4.71
same,PXC50,"BOTTOM -1.038445777, HILLSLOPE 1.129445656, MAX_EFFECT 51.04166667, TOP 100.0",4.35
Cc1nc(N2CCC(CCN3CCCC3)CC2)c2ccsc2n1,PXC50,MAX_EFFECT 38.29787234,< 4
same,PXC50,MAX_EFFECT 38.86010363,< 4
Cc1nn(C)cc1-c1cc(C(F)(F)F)nc(NC2CCN(C)CC2)n1,PXC50,MAX_EFFECT 9.138381201,< 4
same,PXC50,MAX_EFFECT 9.921671018,< 4

# — ChEMBL document CHEMBL3988442, “University of Dundee, Small-Polar-MMV Screening Library” (2021)
